Screening data deposited in PubChem BioAssay by The Scripps Research Institute Molecular Screening Center.
EBNA-1 inhibitor: blocks EBNA-1 binding to DNA. EBNA-1 DNA binding, fluorescence polarization. inhibition, % at 14.8 µM. actives 0.34% (n = 300,000). AID 1950; in the data active = inhibition above about 28%
PAFAH1B3 FP inh: PAFAH1B3 (human) inhibition. Q15102. recombinant PAFAH1B3, FP-rhodamine probe, fluorescence polarization. inhibition, % at 3.39 µM. actives 0.28% (n = 340,000). AID 492972;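 active = inhibition above the screen-wide average of all tested compounds plus 3 SD, cut at about 25% in these data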;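 also: 0% = enzyme with DMSO only and 100% = wells lacking PAFAH1B3 protein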
Target sequence (Q15102 whole entry, looked up): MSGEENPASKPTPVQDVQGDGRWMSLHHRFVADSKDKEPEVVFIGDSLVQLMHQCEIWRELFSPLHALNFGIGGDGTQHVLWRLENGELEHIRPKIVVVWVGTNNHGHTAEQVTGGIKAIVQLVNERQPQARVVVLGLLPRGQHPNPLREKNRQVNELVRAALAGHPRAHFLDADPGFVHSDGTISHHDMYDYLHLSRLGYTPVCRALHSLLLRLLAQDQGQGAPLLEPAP
PAFAH1B2 inh: PAFAH1B2 (human) inhibition. P68402. recombinant PAFAH1B2, FP-rhodamine activity probe, fluorescence polarization. inhibition, % at 3.39 µM. actives 1.2% (n = 340,000);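 active = inhibition above the mean of all tested compounds plus 3 SD, cut at about 24% in these data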;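 also: 0% = enzyme with DMSO and 100% = wells lacking PAFAH1B2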
Target sequence (P68402 whole entry, looked up): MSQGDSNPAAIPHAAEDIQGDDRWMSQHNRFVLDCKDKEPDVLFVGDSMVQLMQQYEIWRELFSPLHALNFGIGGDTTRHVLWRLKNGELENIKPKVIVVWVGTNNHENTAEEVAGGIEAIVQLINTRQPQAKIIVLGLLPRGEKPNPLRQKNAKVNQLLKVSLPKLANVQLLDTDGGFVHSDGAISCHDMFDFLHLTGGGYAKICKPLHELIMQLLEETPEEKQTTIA
ZTA counter: ZTA (EBV) inhibition in EBNA-1 counter-screen; inhibition, % at 11 µM; P03206; AID 2234; ZTA-DNA binding, fluorescence polarization; actives 0.15% (n = 320,000); in the data active = inhibition above about 33%
Target sequence (P03206 whole entry, looked up): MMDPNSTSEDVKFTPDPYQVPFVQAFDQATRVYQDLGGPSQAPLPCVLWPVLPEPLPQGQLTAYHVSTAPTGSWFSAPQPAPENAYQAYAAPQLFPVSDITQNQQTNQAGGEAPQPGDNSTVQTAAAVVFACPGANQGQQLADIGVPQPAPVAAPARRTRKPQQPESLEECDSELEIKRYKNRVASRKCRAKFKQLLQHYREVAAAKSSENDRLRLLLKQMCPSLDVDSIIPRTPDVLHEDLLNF
rCAG binder-1: molecules binding r(CAG) RNA repeats. actives 1.3% (n = 370,000). inhibition, % at 3 µM. r(CAG) RNA repeat, TO-PRO-1 dye displacement fluorescence. AID 651821;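 active = inhibition above the plate cutoff, the mean of all test compounds on that plate plus 3 SD, cut at about 35% in these data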;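 also: 0% = DMSO alone and 100% = 100 µM mitoxantrone as full dye displacement; higher means more dye released from RNA so lower well fluorescence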
PAFAH2 inh: PAFAH2 (human) inhibition | recombinant PAFAH2, FP-rhodamine activity probe, fluorescence polarization | inhibition, % at 3.39 µM | actives 0.99% (n = 340,000) | AID 492956;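 active = inhibition above the mean over all tested compounds plus 3 SD, cut at about 30% in these data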;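 also: inhibitors block probe labeling of enzyme so polarization drops; 0% = enzyme with DMSO and 100% = wells lacking PAFAH2 protein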
rCAG bind conf: r(CAG) RNA repeat binding, confirmation; shares compounds with rCAG binder-1; TO-PRO-1 dye displacement fluorescence; inhibition, % at 3 µM; actives 70% (n = 4,300); AID 652065;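 active = inhibition above a per-plate cutoff, the mean inhibition of sample wells plus 3 SD, cut at about 35% in these data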;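 also: loss of TO-PRO-1 fluorescence as compound displaces dye from 1x1 AA loop RNA; 0% = DMSO only wells and 100% = 100 µM mitoxantrone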
dCAG dye counter: DNA CAG dye complex inhibition counter-screen. d(CAG) DNA oligo TO-PRO-1 dye displacement, fluorescence. actives 94% (n = 4,300). AID 652068. shares compounds with rCAG binder-1. inhibition, % at 3 µM;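 active = inhibition above its plate's cutoff, the mean test-well inhibition plus 3 SD, cut at about 4.8% in these data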;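 also: 0% = DNA dye mix with DMSO and 100% = 100 µM mitoxantrone; hits displace the dye from DNA and so lower well fluorescence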
DNA CAG DR: disrupts DNA CAG TO-PRO-1 complex in dose response. shares compounds with rCAG binder-1. DNA CAG/GTC duplex TO-PRO-1 dye displacement fluorescence. IC50, µM. actives 20% (n = 250); in the data active = IC50 below about 10 µM
dCAG DNA bind: counter-screen for rCAG binders: DNA CAG TO-PRO-1 complex inhibitors, late stage. shares compounds with rCAG binder-1. d(CAG) DNA duplex TO-PRO-1 dye displacement, fluorescence. IC50, µM. actives 80% (n = 30)
rCAG binder-2: binds r(CAG) RNA repeats in late stage dose response. actives 100% (n = 30). shares compounds with rCAG binder-1. r(CAG) RNA TO-PRO-1 dye displacement, fluorescence. IC50, µM
The depositor's hits bear a star; / = not tested or not shown. A selection: hits, their analogues and other compounds. The true share with any hit is near 2.9%. Unless noted, no rule for the calls is given here.

SMILES	EBNA-1 inhibitor	PAFAH1B3 FP inh	PAFAH1B2 inh	ZTA counter	rCAG binder-1	PAFAH2 inh	rCAG bind conf	dCAG dye counter	others
Cc1ccccc1-c1cc2nc(C)c(Cl)c(=O)n2[nH]1	4.1	13.8	4.3	4.7	1.9	3.9	/	/
CCCCCOC(=O)C1C(c2ccccc2)C(C(=O)O)C1c1ccccc1 (stereo not drawn)	-6.2	14.2	4.4	12.5	35.4*	6.7	23.8	2.9
COCCn1c(=O)[nH]c(=O)c2c1nc(-c1cc(Br)c3c(c1)OCO3)n2Cc1ccccc1	-3.3	2.9	-2.3	-3.6	-2.4	10.6	/	/
C#CCNC(=O)C[C@H]1C[C@@]2(C(=O)OC)C(=C[C@H](COCc3ccccc3)O[C@@H]2C)N(CCc2ccc(OC)c(OC)c2)C1=O	/	/	/	/	4.3	/	/	/
CCCCCCCCCCCC(=O)NC(Cc1ccc(OC)c([N+](=O)[O-])c1)C(=O)O (stereo not drawn)	12.2	7.9	28.4*	16.2	44.2*	2.5	42.8*	9.2*
O=C(NN1C(=O)c2ccccc2NC1c1ccco1)c1ccc([N+](=O)[O-])cc1 (stereo not drawn)	2.9	2.7	4.8	-8.0	0.5	6.9	/	/
O=C(NC(NC(=S)Nc1ccccc1C(=O)O)C(Cl)(Cl)Cl)c1cccc([N+](=O)[O-])c1 (stereo not drawn)	-4.1	5.6	6.4	14.9	56.1*	0.2	60.3*	24.4*
CCOc1cccc(C=NNc2ccc(S(=O)(=O)Nc3ccccc3C(=O)O)cc2[N+](=O)[O-])c1O	/	9.5	16.0	/	76.0*	7.1	86.3*	53.6*
COc1ccc(NC(=O)COC(=O)/C=C/c2cccs2)c(OC)c1	/	12.8	6.8	0.4	4.9	12.4	/	/
CCOC(=O)c1c(-c2ccccc2)csc1NC(=O)/C(C#N)=C\c1ccc(O)c(OC)c1	/	23.2	5.9	/	48.6*	10.8	63.7*	36.3*
COc1ccc(OC)c(NC(=O)CSc2ncnc3sc(C)cc23)c1	/	19.1	13.5	/	71.6*	18.6	63.8*	34.5*
Cc1cc(C)c(NC(=O)CSCc2c(C)noc2C)c(Cl)c1	/	-2.1	4.3	/	-5.6	5.9	/	/
COc1ccc2nc(NNC(=O)COc3ccccc3)sc2c1	-13.6	0.3	-0.1	-11.7	1.6	8.0	/	/
COCc1cc(=O)n2[nH]c(N)nc2n1	9.0	0.4	3.6	13.6	3.9	-0.2	/	/
CC1CCCC(NC(=O)COC(=O)C2=COCCO2)C1C (stereo not drawn)	/	/	/	/	-0.4	/	/	/
CC1(C(=O)OCC(=O)Nc2ccccc2Cl)CC1(Cl)Cl (stereo not drawn)	7.7	7.8	0.9	2.7	-3.8	1.0	/	/
CC1CCN(C(=O)CNC(=O)CNC(=O)Cc2ccccc2)CC1	5.6	3.7	-4.3	3.2	-1.7	-10.5	/	/
Cc1nc2ccccc2c(=O)n1/N=C/c1ccc(O)c(O)c1O	3.2	27.1*	7.0	7.0	44.3*	45.5*	50.7*	18.9*
COc1ccc(S(=O)(=O)N2CC(O)C[C@H]2C(=O)OCC(=O)N2CCCCCC2)cc1 (stereo partly drawn)	4.5	5.2	2.1	-17.8	-4.0	0.2	/	/
COc1ccc(/C=N\NC(=O)c2cc(O)c(O)c(O)c2)cc1CN1CCN(c2ccc(F)cc2)CC1	5.5	12.9	-6.3	3.0	41.4*	-6.3	44.8*	19.9*
CCOC(=O)[C@]12CCCC=C1N(Cc1ccco1)C(=O)[C@H](CC(=O)NCc1cccc(C(F)(F)F)c1)C2	/	/	/	/	-1.3	/	/	/
COc1ccc(CN2C/C(=C/c3ccccc3)N3C(=O)C[C@@H](c4ccc5ccccc5c4)N=C23)c(OC)c1	/	/	/	/	10.8	/	/	/
Cc1nn(-c2cccc(Cl)c2)c2c1C(c1ccncc1)C(C#N)=C(N)O2 (stereo not drawn)	1.7	6.6	6.2	-5.3	35.7*	20.0	26.6	5.2*
O=C1c2ccccc2C(c2nnnn2-c2ccc3c(c2)OCCO3)N1CCCn1ccnc1 (stereo not drawn)	/	/	/	/	1.3	/	/	/
O=C(CSc1ccc(-c2ccccn2)nn1)N1CCCc2ccccc21	7.4	0.8	3.4	5.6	-4.5	-13.9	/	/
SMILES	EBNA-1 inhibitor	PAFAH1B3 FP inh	PAFAH1B2 inh	ZTA counter	rCAG binder-1	PAFAH2 inh	rCAG bind conf	dCAG dye counter	others
C[C@H](O)[C@@H]1CN2CCc3c([nH]c4c(-c5ccc6c(c5)OCO6)cccc34)[C@@H]2C[C@@H]1N(C)C(=O)NC1CCCCC1	/	/	/	/	4.1	/	/	/
Cc1ccc(-n2c(Cc3cccs3)nnc2SCC(=O)Nc2ccccc2-c2ccccc2)cc1	/	/	/	/	3.5	/	/	/
O=c1cc(-c2ccccc2Cl)oc2c([N+](=O)[O-])c(O)cc(O)c12	15.1	8.2	1.5	5.0	50.9*	15.2	35.4*	11.6*
Cn1c(CN2CCCC2)nc2cc(NS(=O)(=O)c3ccc(Cl)cc3)ccc21	-0.4	2.1	15.7	-4.3	6.9	-11.1	/	/
COC(=O)c1cc(NS(=O)(=O)c2ccc(N3CCC(C)CC3)c([N+](=O)[O-])c2)cc(C(=O)OC)c1	9.7	4.2	2.1	-12.2	55.3*	-2.4	59.7*	18.7*
Cn1ccnc1CN1CCC[C@]2(CC[C@H](CCC#N)O2)C1	/	/	/	/	0.6	/	/	/
CCCN(CCC)S(=O)(=O)c1ccc(NS(=O)(=O)c2ccc(F)cc2)cc1	6.7	6.7	10.5	11.1	45.9*	-0.9	35.4*	8.4*
COC(=O)[C@@]12CCCCC3=C1N(CCC3)C(=O)[C@H]2CC(=O)N1CCCC1	/	/	/	/	2.4	/	/	/
CCCCOc1ccc(S(=O)(=O)NC(=O)C2(C)CCN2C(=O)c2cccc(F)c2)cc1 (stereo not drawn)	/	/	/	/	27.4	/	/	/
O=C(/C=C/c1ccc(NC(=O)c2ccccc2-c2ccccc2C(=O)O)cc1)c1ccccc1	3.3	2.8	7.5	40.9*	68.5*	4.4	66.1*	24.0*
